The source of these data is PubChem BioAssay (NCI).

About 83,000 compounds went through this panel and 20% of them were active in at least one assay; those are over-represented in the sample as a whole.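 Percent growth is the endpoint: 0 to 100 indicates growth inhibition (40 means 60% inhibition), 0 means no net growth, and negative values indicate cell death.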 A number with no mark means an inactive call. Calls of active or inactive are those of the source.

The assay deals with SN12C renal. The experiment in a line: NCI-60 one-dose screen, 48 h (100 = growth as untreated, 0 = no growth, -100 = all killed). As to conditions: 10 µM unless noted. Here is the method: Growth inhibition of the SN12C human tumor cell line is measured as a screen for anti-cancer activity. Cells are grown in 96 well plates and exposed to the test compound for 48 hours. Compounds are tested at a single concentration, which is 10^-5 M for most compounds. The reported endpoint is percent growth (GI% or GIPRCNT), where numbers from 0 - 100% represent growth inhibition, and numbers from -100% - 0 represent cell death. For example, a value of 40 represents 60% growth inhibition. A value of 0 means no net growth occurred over the course of the experiment. A value of -40 indicates 40% of cells at the beginning of the experiment died by the end of the experiment. A value of -100 means all cells are dead at the end of the experiment.
NCI-60 Human Tumor Cell Lines Screen was performed using the standard one-dose NCI protocol, which is described in more detail at https://dtp.cancer.gov/discovery_development/nci-60/default.htm.
Compounds with GIPRCNT values below 10 were considered active. Activity score was based on GIPRCNT using the following formula: […]
Score is 0 for GIPRCNT values of 100 or above, 50 for GIPRCNT values of 0, and 100 for GIPRCNT values of -100.
Regarding `COc1cc(-c2cc(-c3ccc(Nc4nc(Nc5ccc(Cl)cc5)nc(Nc5ccc(Cl)cc5)n4)cc3)no2)cc(OC)c1OC`, the growth was 106%.

`C/C(=N\Nc1ccccc1)c1ccc(NC2=CC(=O)c3ccccc3C2=O)cc1`: the growth is 63.5%.

As for `CCN(CC)CCN1C(=O)c2c(c3c4ccccc4[nH]c3c3ccc4ccccc4c23)C1=O`, the growth is -89.2% (active).

On to `N#Cc1c(-c2ccccc2)nc2c(c(-c3ccc(Cl)cc3)nn2-c2ccccc2)c1-c1ccc([N+](=O)[O-])cc1`, for which the growth was 105%.

Regarding `O=c1cc(C(F)(F)F)c2cc(-c3cc4ccccc4c(=O)o3)c(O)cc2o1`, the growth was 64.4%.

In the case of `Clc1ccc(Nc2ncc(Cc3cccc(Cl)c3Cl)s2)cc1`, the growth was 90.8%.

On to `O=S(=O)(Nc1cc(F)cc(F)c1)c1ccc(-c2cnc(C3CC3)o2)cc1`, for which the growth was 46.9%.

Turning to `C=C(C)[C@@H]1CC[C@]2(C(=O)N3CCN(C)CC3)CC[C@]3(C)[C@H](CC[C@@H]4[C@@](C)(CCC(=O)O)[C@H](C(=C)C)CC[C@]43C)[C@@H]12`, the growth was 85.9%.

For `COc1cc(O)c2c(=O)c3c(CC=C(C)C)cc(OC)c(O)c3oc2c1`, the growth was 40.2%.

Take `CCN(CC)CCOc1ccc(Nc2ncc3cc(-c4c(Cl)cccc4Cl)c(=O)n(CCOC)c3n2)cc1`: the growth is 10.5%.

For the molecule `Cc1nc([P+](c2ccccc2)(c2ccccc2)c2ccccc2)c(N2CCCCC2)o1`, the growth was 35%.

`N#Cc1c(-c2ccccc2)cc(-c2ccccc2)n(CCCCC(=O)NO)c1=O`: the growth was 23.2%.

On to `CNC(=O)c1cc(Oc2ccc3c(c2)sc2nc(-c4cc(C(F)(F)F)cc(C(F)(F)F)c4)cn23)ccn1`, for which the growth is 60.2%.

With `Cc1ccc2c(c1)sc1nc(-c3c[nH]c4ccccc34)c(Nc3ccccc3)n12`, the growth is 102%.

Regarding `CC1(C)CC[C@]23CC[C@]4(C)[C@H](CC[C@@H]5[C@@]6(C)CCNCC(C)(C)[C@@H]6CC[C@]54C)[C@H]2[C@H]1OC3`, the growth is 89.6%.

Consider `O=C(Oc1ccc2c(c1)sc1nc(-c3ccccc3)[nH]c(=O)c12)C(F)(F)F`, for which the growth is 32%.

On to `CCOC(=O)c1c(C)nc2ccccc2c1/C=C/c1ccc(F)cc1`, for which the growth is 77.1%.

Regarding `COC12C=C/C(=C(/C(=O)OCc3csc(SC)n3)C(=O)CCCCCCCCC3(OC)C=C/C(=C(/C(=O)OCc4cnc(SC)s4)C(=O)CCCCCCCC1)O3)O2` (stereo not given), the growth is 28.9%.

On to `CSc1ccc2c3c(n(CCCn4ccnc4)c(=O)c2c1)-c1ccccc1C3=O`, for which the growth is 45.1%.

Regarding `C=C1SC(=Nc2ccccc2Cl)N(C(=O)c2sc3ccccc3c2Cl)C1(C)C`, the growth is 78.9%.

Turning to `CNC(=O)c1cc(Oc2ccc3c(c2)sc2nc(-c4ccc(Cl)c(C(F)(F)F)c4)cn23)ccn1`, the growth is 64.4%.

Consider `CC(=O)c1c(Nc2cccc(F)c2)[nH]c2c(Cl)cc(Cl)c(Cl)c2c1=O`, for which the growth was -0.0775% (active).

Turning to `CN(C)CCCn1c2c(c3cnccc3c1=O)C(=O)c1ccccc1-2`, the growth is 1.1% (active).

In the case of `COc1ccc(C/C(C)=C(\c2ccc(Cl)cc2)c2ccc(OCCCN(C)C)cc2)cc1`, the growth is 78.8%.

As for `COc1cccc(-c2cn3nc(-c4cn(C)c5ccccc45)sc3n2)c1`, the growth was 92%.

`Nc1c(Cl)cc(/C=C2\C=Cc3ccccc32)cc1Cl`: the growth is 113%.

Turning to `Cc1c2cnccc2c(C)c2c1c1cc(CO)ccc1n2C`, the growth was -33.8% (active).

Consider `COc1cc([C@@H](CCO)C[C@H](C)c2ccc3ccccc3c2)cc(OC)c1OC`, for which the growth is 42.2%.

Take `O=c1oc2c(cc1-c1ccccc1)c[n+]([O-])c1ccccc21`: the growth was 97.2%.

As for `CC1(C)CC[C@]2(CO)CC[C@]3(C)[C@](O)([C@H](O)C[C@@H]4[C@@]5(C)CCCNC(C)(C)[C@@H]5CC[C@]43C)[C@@H]2C1`, the growth is 90%.

With `Cc1ccc(S(=O)(=O)OC[C@]23CCC(C)(C)C[C@H]2C2=CC[C@@H]4[C@@]5(C)CCCNC(C)(C)[C@@H]5CC[C@@]4(C)[C@]2(C)CC3)cc1`, the growth is 46.4%.

Take `CN1c2ccccc2S(=O)(=O)n2c(SCC(=O)Nc3nc4ccc(F)cc4s3)nnc21`: the growth was 104%.

`Nc1c(Br)cc2c(c1Br)Cc1cc([N+](=O)[O-])ccc1-2`: the growth was 101%.

For `Cc1cc(C(=O)CCCC(=O)c2cc(C)c(O)c(C)c2)cc(C)c1O`, the growth is 97.8%.

With `CCN(CC)CCOc1ccc(C(=O)/C=C\c2ccc(Cl)cc2Cl)cc1`, the growth was 43.4%.

As to `Cc1ccc2nc(-c3ccc(C(=O)N/N=C/c4ccc([N+](=O)[O-])cc4)cc3)[nH]c2c1`, the growth is 106%.

`COc1cc2c(cc1OCCCN1CCN(C(=S)SCCC(C#N)(c3ccccc3)c3ccccc3)CC1)N=C[C@@H]1CCCN1C2=O`: the growth is -43.9% (active).

Turning to `CC[C@@H](C(=O)[C@@H](C)[C@@H](O)[C@H](C)[C@@H]1O[C@@H]([C@@H](CC)C(=O)ONC(=O)c2ccccc2O)CC[C@@H]1C)C1O[C@]2(C=CC(=O)[C@]3(CC[C@@](C)([C@H]4CC[C@](O)(CC)[C@H](C)O4)O3)O2)[C@H](C)C[C@@H]1C` (stereo not given in full), the growth is 24.1%.

For the molecule `O=c1cc(CP(=O)(O)O)c2cc(O)c(-c3ccccc3)cc2o1`, the growth is 98.2%.

With `C=CCn1cc(-c2nc3ccccc3s2)c2cc(-c3ccc4c5c(cccc35)C(=O)N(CCO)C4=O)ccc21`, the growth is 89.2%.
